Reference: PubChem BioAssay AID1159580 (chemical genetic matrix, 2015)
The campaign covered roughly 5,500 compounds. About 2,000 (36%) were called active. Not shown: some 18% with an inconclusive outcome. Cut-off read from the data, not from the text of the source: active = normalized growth mostly below about 0.91 (no sharp cut-off); inconclusive = no clear call, values can overlap the other calls; inactive = mostly above about 0.92. The list shows a part of the results.

Assay: chemical genetic growth profiling, strain panel (AID 1159580);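 note: tested at 20 µM; growth read once vehicle control cultures reached saturation at 30 °C; 1 = growth at the plate median or of vehicle wells; lower values mean less growth of the strain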
Conditions: growth OD

Measured: normalized growth

CN[C@H](CC(=O)O)C(=O)O
inactive: S. cerevisiae deletion strains, locus YJR066W, strain TOR1, stronger effect = lower value 0.949 | S. cerevisiae deletion strains, locus YJR075W, strain HOC1, stronger effect = lower value 0.988 | S. cerevisiae deletion strains, locus YKL009W, strain mrt4, stronger effect = lower value 0.938 | S. cerevisiae deletion strains, locus YKL068W, stronger effect = lower value 1.01 | S. cerevisiae deletion strains, locus YKL085W, strain MDH1 (second series), stronger effect = lower value 1.01 | S. cerevisiae deletion strains, locus YKL085W, strain MDH1, stronger effect = lower value 1.01 | S. cerevisiae deletion strains, locus YKL160W, strain elf1, stronger effect = lower value 1.02 | S. cerevisiae deletion strains, locus YKL190W, strain CNB1, stronger effect = lower value 0.999 | S. cerevisiae deletion strains, locus YKR001C, strain vps1, stronger effect = lower value 0.989 | S. cerevisiae deletion strains, locus YKR026C, strain gcn3, stronger effect = lower value 1.02 | S. cerevisiae deletion strains, locus YKR091W, strain srl3, stronger effect = lower value 1.02 | S. cerevisiae deletion strains, locus YLL001W, strain dnm1, stronger effect = lower value 1.03 | S. cerevisiae deletion strains, locus YLL026W, stronger effect = lower value 1.03 | S. cerevisiae deletion strains, locus YLL041C, strain sdh2, stronger effect = lower value 1.01 | S. cerevisiae deletion strains, locus YLR027C, strain aat2, stronger effect = lower value 1.03 | S. cerevisiae deletion strains, locus YLR039C, strain RIC1, stronger effect = lower value 0.962 | S. cerevisiae deletion strains, locus YLR058C, strain SHM2, stronger effect = lower value 0.989 | S. cerevisiae deletion strains, locus YLR102C, strain apc9, stronger effect = lower value 0.989 | S. cerevisiae deletion strains, locus YLR113W, strain HOG1, stronger effect = lower value 1.07 | S. cerevisiae deletion strains, locus YLR221C, strain rsa3, stronger effect = lower value 1 | S. cerevisiae deletion strains, locus YLR258W, strain gsy2, stronger effect = lower value 1.02 | S. cerevisiae deletion strains, locus YLR262C, strain YPT6 (second series), stronger effect = lower value 1.01 | S. cerevisiae deletion strains, locus YLR262C, strain YPT6, stronger effect = lower value 0.936 | S. cerevisiae deletion strains, locus YLR268W, strain sec22, stronger effect = lower value 0.991 | S. cerevisiae deletion strains, locus YLR320W, strain mms22, stronger effect = lower value 0.992 | S. cerevisiae deletion strains, locus YLR330W, strain CHS5, stronger effect = lower value 0.991 | S. cerevisiae deletion strains, locus YLR342W, strain FKS1 (second series), stronger effect = lower value 0.983 | S. cerevisiae deletion strains, locus YLR342W, strain FKS1, stronger effect = lower value 1.02 | S. cerevisiae deletion strains, locus YLR357W, strain rsc2, stronger effect = lower value 0.995 | S. cerevisiae deletion strains, locus YLR370C, strain arc18, stronger effect = lower value 1.02 | S. cerevisiae deletion strains, locus YLR371W, strain rom2, stronger effect = lower value 0.997 | S. cerevisiae deletion strains, locus YLR384C, strain iki3, stronger effect = lower value 1.03 | S. cerevisiae deletion strains, locus YLR418C, strain cdc73, stronger effect = lower value 0.947 | S. cerevisiae deletion strains, locus YML016C, strain PPZ1, stronger effect = lower value 0.989 | S. cerevisiae deletion strains, locus YML032C, strain rad52, stronger effect = lower value 0.964 | S. cerevisiae deletion strains, locus YML120C, strain ndi1, stronger effect = lower value 1.03 | S. cerevisiae deletion strains, locus YML124C, strain tub3, stronger effect = lower value 0.99 | S. cerevisiae deletion strains, locus YMR058W, strain fet3, stronger effect = lower value 1.01 | S. cerevisiae deletion strains, locus YMR078C, strain ctf18, stronger effect = lower value 0.98 | S. cerevisiae deletion strains, locus YMR125W, strain sto1, stronger effect = lower value 1.08 | S. cerevisiae deletion strains, locus YMR129W, stronger effect = lower value 1.01 | S. cerevisiae deletion strains, locus YMR205C, strain PFK2, stronger effect = lower value 1.03 | S. cerevisiae deletion strains, locus YMR223W, strain ubp8, stronger effect = lower value 0.937 | S. cerevisiae deletion strains, locus YMR231W, strain pep5, stronger effect = lower value 0.998 | S. cerevisiae deletion strains, locus YMR307W, strain GAS1, stronger effect = lower value 0.89 | S. cerevisiae deletion strains, locus YNL067W, strain RPL9B, stronger effect = lower value 1.02 | S. cerevisiae deletion strains, locus YNL071W, strain lat1, stronger effect = lower value 1.02 | S. cerevisiae deletion strains, locus YNL153C, strain GIM3, stronger effect = lower value 1.03 | S. cerevisiae deletion strains, locus YNL183C, strain NPR1, stronger effect = lower value 0.992 | S. cerevisiae deletion strains, locus YNL209W, strain ssb2, stronger effect = lower value 1.01 | S. cerevisiae deletion strains, locus YNL233W, strain BNI4, stronger effect = lower value 1.01 | S. cerevisiae deletion strains, locus YNL248C, strain rpa49, stronger effect = lower value 0.98 | S. cerevisiae deletion strains, locus YNL250W, strain rad50, stronger effect = lower value 0.941 | S. cerevisiae deletion strains, locus YNL271C, strain bni1, stronger effect = lower value 0.977 | S. cerevisiae deletion strains, locus YNL298W, strain CLA4, stronger effect = lower value 0.972 | S. cerevisiae deletion strains, locus YNL307C, strain MCK1, stronger effect = lower value 0.976 | S. cerevisiae deletion strains, locus YNL322C, strain KRE1 (second series), stronger effect = lower value 1.03 | S. cerevisiae deletion strains, locus YNR049C, strain mso1, stronger effect = lower value 1.02 | S. cerevisiae deletion strains, locus YNR052C, strain pop2, stronger effect = lower value 0.978 | S. cerevisiae deletion strains, locus YOL006C, strain TOP1, stronger effect = lower value 1.06 | S. cerevisiae deletion strains, locus YOL012C, strain htz1 0.629 | S. cerevisiae deletion strains, locus YOL147C, strain pex11, stronger effect = lower value 0.984 | S. cerevisiae deletion strains, locus YOR001W, strain rrp6, stronger effect = lower value 1.02 | S. cerevisiae deletion strains, locus YOR061W, strain CKA2, stronger effect = lower value 0.994 | S. cerevisiae deletion strains, locus YOR069W, strain VPS5, stronger effect = lower value 0.991 | S. cerevisiae deletion strains, locus YOR070C, strain gyp1, stronger effect = lower value 1.01 | S. cerevisiae deletion strains, locus YOR080W, strain dia2, stronger effect = lower value 1.03 | S. cerevisiae deletion strains, locus YOR083W, strain WHI5, stronger effect = lower value 1.02 | S. cerevisiae deletion strains, locus YOR106W, strain vam3, stronger effect = lower value 1.01 | S. cerevisiae deletion strains, locus YOR136W, strain idh2, stronger effect = lower value 0.991 | S. cerevisiae deletion strains, locus YOR144C, strain elg1, stronger effect = lower value 0.99 | S. cerevisiae deletion strains, locus YOR184W, strain ser1, stronger effect = lower value 0.936 | S. cerevisiae deletion strains, locus YOR231W, strain MKK1, stronger effect = lower value 1.1 | S. cerevisiae deletion strains, locus YOR265W, strain rbl2, stronger effect = lower value 1.03 | S. cerevisiae deletion strains, locus YOR270C, strain vph1, stronger effect = lower value 1 | S. cerevisiae deletion strains, locus YOR290C, strain snf2, stronger effect = lower value 1.01 | S. cerevisiae deletion strains, locus YOR316C, strain cot1, stronger effect = lower value 0.991 | S. cerevisiae deletion strains, locus YPL051W, strain arl3, stronger effect = lower value 1.02 | S. cerevisiae deletion strains, locus YPL078C, strain atp4, stronger effect = lower value 0.989 | S. cerevisiae deletion strains, locus YPL106C, strain sse1, stronger effect = lower value 1.04 | S. cerevisiae deletion strains, locus YPL240C, strain hsp82, stronger effect = lower value 1.04 | S. cerevisiae deletion strains, locus YPL256C, strain CLN2, stronger effect = lower value 1.06 | S. cerevisiae deletion strains, locus YPR119W, strain clb2, stronger effect = lower value 0.987 | S. cerevisiae deletion strains, locus YPR141C, strain kar3, stronger effect = lower value 0.985 | S. cerevisiae deletion strains, locus YPR163C, strain tif3, stronger effect = lower value 0.995 | S. cerevisiae deletion strains, locus YPR167C, strain met16, stronger effect = lower value 0.981 | S. cerevisiae deletion strains, strain wtn01, stronger effect = lower value 0.963 | S. cerevisiae strains, strain wild type, stronger effect = lower value 0.995
